Here are results for eight compounds from PubChem BioAssay (Tox21).

Experiment [1] in a line: Human pregnane X receptor (PXR) small molecule agonists, qHTS cell viability counter screen (AID 1346977). Note: nearly all actives have a fitted effect of over 50% in size. Note: potency is the fitted concentration of half-maximal effect. A digest of the protocol:
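PXR-Luc HepG2 cells in medium with 5% charcoal-stripped FBS were pre-incubated 5hr, then exposed to compounds for 24hr at 37C. Viability was read in the same wells by CellTiter-Fluor fluorescence, reagent added after 23hr with a 1hr incubation.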

A short description of experiment [2]: Caspase-3/7 induction in HepG2 cells by small molecules, qHTS assay (AID 1346978). Note: nearly all actives have a fitted effect of over 15% in size. The gist of the method: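 Caspase-3/7 induction was measured by Caspase-Glo 3/7 luminescence (30 min, room temperature) after a 17 hr compound exposure of wild-type HepG2 cells seeded at 2,000 per well and pre-incubated 5 hr.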
For orientation: Quantitative high-throughput screening tests each substance at several concentrations.

Experiment [3] can be described thus: Caspase-3/7 induction in HepG2 cells by small molecules, qHTS cell viability counter screen (AID 1346981). Note: series mostly up to about 92 µM; nearly all actives have a fitted effect of over 30% in size. A digest of the protocol: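 Wild-type HepG2 cells (2,000/well) were allowed to settle for 5 hr at 37 C, 5% CO2, then dosed with compounds in DMSO by pin transfer. After 16 hr at 37 C, CellTiter-Fluor was added and fluorescence read 1 hr later.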
Experiment [4] deals with Acetylcholinesterase (Homo sapiens) (UniProt P22303). Kind of experiment: Acetylcholinesterase (AChE) small molecule antagonists: enzyme-based qHTS assay (AID 1347397; calls by dose curve; note: nearly all actives have a fitted effect of over 55% in size; note: potency is the fitted concentration of half-maximal effect). The settings on record: Potency: AChE enzyme activity inhibition. A digest of the protocol:
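rhAChE 50 mU/mL (dispensed) + cpd or DMSO, 30 min RT; add DTNB/acetylthiocholine cocktail, 10 min RT; colorimetric thiocholine readout. qHTS, 1536-well format.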

For experiment [5] the target is unchanged. Kind of experiment: Acetylcholinesterase (AChE) small molecule antagonists: fluorescence cell-based qHTS assay (AID 1347398; calls by dose curve; note: nearly all actives have a fitted effect of over 50% in size; note: potency is the fitted concentration of half-maximal effect). The settings on record: Potency: AChE activity. A digest of the protocol: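 Read-out is Thiolite Green fluorescence at Ex/Em = 490/520 nm, formed by reaction with thiocholine released when cellular AChE in SH-SY5Y cells hydrolyzes acetylthiocholine. Compounds were preincubated 30 min at 37 C before substrate.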

Experiment [6] shares this target. Description: Acetylcholinesterase (AChE) small molecule antagonists: enzyme-based qHTS assay with human liver microsomes (AID 1347399; calls by dose curve; note: nearly all actives have a fitted effect of over 60% in size; note: potency is the fitted concentration of half-maximal effect). As to conditions: Potency: qHTS inhibition. The gist of the method: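 Recombinant human AChE (50 mU/mL in the enzyme mix) and human liver microsomes (0.25 mg/mL final) were preincubated with compound and NADPH (0.25 mg/mL final) for 30 min at 37 C. Acetylthiocholine/DTNB was then added; thiocholine was read colorimetrically after 10 min at room temperature.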

Experiment [7] deals with Cytochrome P450 2D6 (Homo sapiens) (UniProt P10635). Description: Cytochrome P450 Family 2 Subfamily D Member 6 (CYP2D6) small molecule antagonists: luciferase reporter qHTS assay (AID 1671196). Note: nearly all actives have a fitted effect of over 50% in size. Note: potency is the fitted concentration of half-maximal effect. A digest of the protocol:
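CYP2D6 enzyme–substrate mix was held with compound for 10 min at room temperature, then NADPH regeneration solution was added and the reaction ran 1 h at room temperature. Luciferin product was detected by luminescence after 20 min with detection reagent.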
On the technique in general: In a reporter assay the amount or activity of a reporter protein is the signal.

For experiment [8], the target named is Cytochrome P450 2C19 (Homo sapiens) (UniProt P33261). Kind of experiment: Cytochrome P450 Family 2 Subfamily C Member 19 (CYP2C19) small molecule antagonists: luciferase reporter qHTS assay (AID 1671197). Note: nearly all actives have a fitted effect of over 65% in size. Note: potency is the fitted concentration of half-maximal effect. A digest of the protocol:
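P450-Glo CYP2C19 system: enzyme-substrate mix with compound 10 min at room temperature, then NADPH regeneration solution, 1 h at 37C. Proluciferin-to-luciferin conversion detected by luminescence after 20 min with detection reagent; ketoconazole as positive control.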

Experiment [9] deals with Cytochrome P450 2C9 (Homo sapiens) (UniProt P11712). Description: Cytochrome P450 Family 2 Subfamily C Member 9 (CYP2C9) small molecule antagonists: luciferase reporter qHTS assay (AID 1671198). Note: nearly all actives have a fitted effect of over 50% in size. Note: potency is the fitted concentration of half-maximal effect. A digest of the protocol:
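Enzyme-substrate mix preincubated with compound 10 min at room temperature; reaction started with NADPH regeneration solution, 1 h 37C. Luminescent luciferin product read after 20 min detection reagent.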

Experiment [10] deals with Cytochrome P450 1A2 (Homo sapiens) (UniProt P05177). Description: Cytochrome P450 Family 1 Subfamily A Member 2 (CYP1A2) small molecule antagonists: luciferase reporter qHTS assay (AID 1671199). Note: nearly all actives have a fitted effect of over 50% in size. Note: potency is the fitted concentration of half-maximal effect. The gist of the method:
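Human CYP1A2 activity measured with a P450-Glo proluciferin substrate; compounds in DMSO preincubated 10 min at room temperature with enzyme-substrate mix, then NADPH regeneration system added for 1 h. Luciferin detection reagent, 20 min, luminescence read.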

Experiment [11] deals with Voltage-gated inwardly rectifying potassium channel KCNH2 (Homo sapiens) (UniProt Q12809). Description: Human Ether-a-go-go-Related Gene (hERG) channel small molecule antagonists: fluorescence cell-based qHTS assay (AID 1671200). Note: nearly all actives have a fitted effect of over 50% in size. Note: potency is the fitted concentration of half-maximal effect. The gist of the method:
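U2OS cells expressing the channel were plated at 1000 cells/well, incubated overnight at 37 C, then loaded with FluxOR II thallium-sensitive dye for 1 h at room temperature in the dark, with a further 10 min at room temperature before stimulation.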
In general terms: hERG is a cardiac potassium channel; its block is linked to QT prolongation.

Experiment [12] can be described thus: Caspase-3/7 induction in CHO-K1 cells by small molecules, qHTS assay (AID 1346980). Note: nearly all actives have a fitted effect of over 15% in size. A digest of the protocol: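 Luminescent Caspase-Glo 3/7 read (30min, room temperature) quantified apoptosis induction. Cells were wild-type CHO-K1, treated with compound for 17hr at 37 C and 5% CO2.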
Experiment [13] concerns the target Nuclear receptor subfamily 1 group I member 2 (Homo sapiens) (UniProt O75469). Description: Human pregnane X receptor (PXR) small molecule agonists, qHTS assay (AID 1346982). Note: nearly all actives have a fitted effect of over 35% in size. Note: potency is the fitted concentration of half-maximal effect. The gist of the method:
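PXR-Luc HepG2 cells (CYP3A4 promoter-driven luciferase) were seeded in medium with 5% charcoal-stripped FBS, left 5 hr at 37 C, then exposed to compounds in DMSO for 24 hr. Luminescence was read after ONE-Glo addition.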

Experiment [14] addresses Acetylcholinesterase (Homo sapiens) (UniProt P22303). Description: Acetylcholinesterase (AChE) small molecule antagonists: colormetric cell-based qHTS assay (AID 1347395; calls by dose curve; note: nearly all actives have a fitted effect of over 30% in size; note: potency is the fitted concentration of half-maximal effect). The gist of the method: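 SH-SY5Y cells, plated overnight at 37 C, were exposed to compounds for 30 min at 37 C and 5% CO2. Acetylthiocholine plus DTNB was then added, and thiocholine from endogenous AChE was quantified colorimetrically after 90 min at 37 C.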

The target of experiment [15] is Cytochrome P450 3A4 (Homo sapiens) (UniProt P08684). Kind of experiment: Cytochrome P450 Family 3 Subfamily A Member 4 (CYP3A4) small molecule antagonists: luciferase reporter qHTS assay (AID 1671201). A digest of the protocol: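 P450-Glo CYP3A4 system with proluciferin substrate; compounds preincubated 10 min RT with enzyme-substrate mix, then NADPH regeneration added for 1 h RT. Detection reagent 20 min, luminescence read as relative luminescence units.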
Sequence of Cytochrome P450 3A4 (Homo sapiens) (P08684 whole entry, looked up): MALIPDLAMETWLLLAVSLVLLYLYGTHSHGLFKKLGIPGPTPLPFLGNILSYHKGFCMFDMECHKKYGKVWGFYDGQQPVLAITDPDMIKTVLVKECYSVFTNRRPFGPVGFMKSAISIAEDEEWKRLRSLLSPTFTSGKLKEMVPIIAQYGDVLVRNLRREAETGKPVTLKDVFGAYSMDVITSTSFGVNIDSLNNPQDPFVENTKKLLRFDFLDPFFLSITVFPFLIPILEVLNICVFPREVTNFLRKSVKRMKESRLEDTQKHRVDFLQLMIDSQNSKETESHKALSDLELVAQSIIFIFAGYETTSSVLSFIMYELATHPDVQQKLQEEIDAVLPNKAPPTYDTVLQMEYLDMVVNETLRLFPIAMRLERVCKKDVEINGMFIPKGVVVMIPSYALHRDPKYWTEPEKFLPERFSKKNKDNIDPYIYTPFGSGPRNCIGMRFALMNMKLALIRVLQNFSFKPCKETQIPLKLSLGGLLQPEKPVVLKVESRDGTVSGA

A short description of experiment [16]: Caspase-3/7 induction in CHO-K1 cells by small molecules, qHTS cell viability counter screen (AID 1346979). Note: nearly all actives have a fitted effect of over 35% in size. The gist of the method:
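Wild-type CHO-K1 cells were seeded at 1,500 per well, rested 5hr at 37 C, then exposed to compounds in DMSO. After 16hr, CellTiter-Fluor reagent was added and fluorescence read 1hr later as the viability measure.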

Each structure is given as a SMILES string. Inconclusive results are not listed. The source made the active and inactive calls. Unless noted, calls come from the whole dose curve; as a rule, active = well fitted curve in the direction sought with a large enough effect in the repeat runs; inconclusive = weak or mixed curves; inactive = no such curve, though single readings can be large; an effect the other way counts as inactive or inconclusive.

Sequence of Cytochrome P450 2C19 (Homo sapiens) (P33261 whole entry, looked up): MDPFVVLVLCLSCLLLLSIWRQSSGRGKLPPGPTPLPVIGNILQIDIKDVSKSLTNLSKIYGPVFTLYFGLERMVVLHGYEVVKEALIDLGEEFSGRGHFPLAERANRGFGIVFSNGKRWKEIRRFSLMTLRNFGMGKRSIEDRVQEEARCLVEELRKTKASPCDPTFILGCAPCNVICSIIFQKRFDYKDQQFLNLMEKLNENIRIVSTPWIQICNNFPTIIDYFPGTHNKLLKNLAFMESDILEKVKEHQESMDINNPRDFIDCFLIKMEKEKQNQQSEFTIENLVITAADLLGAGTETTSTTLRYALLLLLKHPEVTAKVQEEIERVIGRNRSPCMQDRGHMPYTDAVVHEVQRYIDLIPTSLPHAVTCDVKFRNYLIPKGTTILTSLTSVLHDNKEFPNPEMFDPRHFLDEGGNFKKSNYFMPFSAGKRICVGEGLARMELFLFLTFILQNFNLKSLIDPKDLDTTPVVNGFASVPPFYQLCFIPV
Sequence of Voltage-gated inwardly rectifying potassium channel KCNH2 (Homo sapiens) (Q12809 whole entry, looked up): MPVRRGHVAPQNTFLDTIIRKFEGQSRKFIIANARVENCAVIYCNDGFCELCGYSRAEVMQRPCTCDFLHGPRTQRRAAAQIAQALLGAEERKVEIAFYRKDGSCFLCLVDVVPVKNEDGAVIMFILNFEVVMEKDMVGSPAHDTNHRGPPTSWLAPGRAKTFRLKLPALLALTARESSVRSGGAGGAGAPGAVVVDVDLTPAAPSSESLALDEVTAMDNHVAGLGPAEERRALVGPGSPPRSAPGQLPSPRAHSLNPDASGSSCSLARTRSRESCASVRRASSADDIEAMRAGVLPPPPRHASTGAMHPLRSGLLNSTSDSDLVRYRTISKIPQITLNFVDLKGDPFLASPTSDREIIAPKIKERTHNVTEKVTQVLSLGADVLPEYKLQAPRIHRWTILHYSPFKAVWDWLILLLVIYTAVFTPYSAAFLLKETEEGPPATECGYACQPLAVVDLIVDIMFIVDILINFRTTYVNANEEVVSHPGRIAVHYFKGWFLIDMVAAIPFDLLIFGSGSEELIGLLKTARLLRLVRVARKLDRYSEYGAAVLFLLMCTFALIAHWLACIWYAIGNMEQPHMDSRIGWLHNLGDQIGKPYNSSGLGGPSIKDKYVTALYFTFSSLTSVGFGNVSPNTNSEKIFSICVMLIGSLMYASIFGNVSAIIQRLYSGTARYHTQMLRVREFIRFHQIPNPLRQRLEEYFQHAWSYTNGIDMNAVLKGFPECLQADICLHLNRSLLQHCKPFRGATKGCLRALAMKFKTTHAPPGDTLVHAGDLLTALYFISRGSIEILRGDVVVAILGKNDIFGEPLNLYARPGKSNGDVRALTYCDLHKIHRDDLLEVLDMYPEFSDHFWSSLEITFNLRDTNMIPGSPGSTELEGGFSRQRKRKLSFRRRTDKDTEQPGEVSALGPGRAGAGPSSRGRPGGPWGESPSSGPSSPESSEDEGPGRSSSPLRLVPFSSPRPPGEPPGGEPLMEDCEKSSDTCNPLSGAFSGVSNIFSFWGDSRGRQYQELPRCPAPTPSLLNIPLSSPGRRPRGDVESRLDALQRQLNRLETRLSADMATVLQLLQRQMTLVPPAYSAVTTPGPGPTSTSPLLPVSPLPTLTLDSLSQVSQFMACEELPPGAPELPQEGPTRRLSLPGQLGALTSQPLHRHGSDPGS
Sequence of Acetylcholinesterase (Homo sapiens) (P22303 whole entry, looked up): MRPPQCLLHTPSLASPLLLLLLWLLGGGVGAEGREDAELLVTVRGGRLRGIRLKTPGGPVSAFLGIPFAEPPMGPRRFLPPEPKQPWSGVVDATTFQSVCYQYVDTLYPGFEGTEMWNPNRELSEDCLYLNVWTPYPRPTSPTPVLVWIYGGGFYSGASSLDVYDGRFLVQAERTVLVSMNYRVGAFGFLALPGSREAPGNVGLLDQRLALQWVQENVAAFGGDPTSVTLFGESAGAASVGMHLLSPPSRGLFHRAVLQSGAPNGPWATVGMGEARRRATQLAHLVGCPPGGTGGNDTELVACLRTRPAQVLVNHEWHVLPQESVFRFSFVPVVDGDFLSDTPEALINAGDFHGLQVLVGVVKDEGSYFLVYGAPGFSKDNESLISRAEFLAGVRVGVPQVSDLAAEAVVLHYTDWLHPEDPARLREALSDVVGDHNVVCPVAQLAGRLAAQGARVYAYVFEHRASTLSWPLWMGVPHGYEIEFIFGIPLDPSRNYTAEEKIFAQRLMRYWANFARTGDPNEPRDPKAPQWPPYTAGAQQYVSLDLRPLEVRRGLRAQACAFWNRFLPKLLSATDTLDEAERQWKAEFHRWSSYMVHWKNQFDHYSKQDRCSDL
Sequence of Nuclear receptor subfamily 1 group I member 2 (Homo sapiens) (O75469 whole entry, looked up): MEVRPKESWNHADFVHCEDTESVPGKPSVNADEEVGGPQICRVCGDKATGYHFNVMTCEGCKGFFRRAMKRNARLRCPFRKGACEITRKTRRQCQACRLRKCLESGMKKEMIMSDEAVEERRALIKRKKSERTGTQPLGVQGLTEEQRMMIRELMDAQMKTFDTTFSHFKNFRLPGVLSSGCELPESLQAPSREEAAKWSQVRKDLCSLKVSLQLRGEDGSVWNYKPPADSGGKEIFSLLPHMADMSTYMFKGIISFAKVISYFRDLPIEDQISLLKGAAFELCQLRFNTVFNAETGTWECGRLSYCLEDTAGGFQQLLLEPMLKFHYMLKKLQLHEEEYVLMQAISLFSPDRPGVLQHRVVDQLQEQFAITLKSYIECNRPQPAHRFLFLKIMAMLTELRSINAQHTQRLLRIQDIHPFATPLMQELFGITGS
Sequence of Cytochrome P450 2D6 (Homo sapiens) (P10635 whole entry, looked up): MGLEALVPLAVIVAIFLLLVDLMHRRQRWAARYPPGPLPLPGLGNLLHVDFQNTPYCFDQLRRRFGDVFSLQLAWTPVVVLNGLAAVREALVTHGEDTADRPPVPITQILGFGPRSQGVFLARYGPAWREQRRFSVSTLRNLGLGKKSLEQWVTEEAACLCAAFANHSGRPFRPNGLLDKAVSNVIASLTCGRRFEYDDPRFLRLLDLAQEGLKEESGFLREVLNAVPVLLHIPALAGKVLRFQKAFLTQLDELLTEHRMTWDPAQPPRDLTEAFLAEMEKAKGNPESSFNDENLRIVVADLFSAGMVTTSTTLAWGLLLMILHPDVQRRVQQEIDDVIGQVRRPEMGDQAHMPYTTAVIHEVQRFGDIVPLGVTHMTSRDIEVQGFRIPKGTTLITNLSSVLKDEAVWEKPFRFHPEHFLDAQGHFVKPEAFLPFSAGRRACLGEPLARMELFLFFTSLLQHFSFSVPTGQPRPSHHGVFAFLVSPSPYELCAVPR
Sequence of Cytochrome P450 1A2 (Homo sapiens) (P05177 whole entry, looked up): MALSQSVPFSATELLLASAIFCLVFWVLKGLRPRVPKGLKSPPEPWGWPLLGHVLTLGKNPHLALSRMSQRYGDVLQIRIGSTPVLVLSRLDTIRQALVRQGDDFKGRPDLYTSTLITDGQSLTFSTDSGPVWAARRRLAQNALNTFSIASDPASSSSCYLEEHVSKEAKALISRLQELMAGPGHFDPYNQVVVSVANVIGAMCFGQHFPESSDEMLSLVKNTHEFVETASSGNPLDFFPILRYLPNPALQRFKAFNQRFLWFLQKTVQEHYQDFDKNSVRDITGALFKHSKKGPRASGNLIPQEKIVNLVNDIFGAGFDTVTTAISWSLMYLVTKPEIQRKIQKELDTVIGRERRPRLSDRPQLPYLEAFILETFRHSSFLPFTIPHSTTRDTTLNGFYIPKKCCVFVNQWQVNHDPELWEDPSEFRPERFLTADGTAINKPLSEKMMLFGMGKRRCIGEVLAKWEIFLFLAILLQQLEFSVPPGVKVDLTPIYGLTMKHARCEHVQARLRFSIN
Sequence of Cytochrome P450 2C9 (Homo sapiens) (P11712 whole entry, looked up): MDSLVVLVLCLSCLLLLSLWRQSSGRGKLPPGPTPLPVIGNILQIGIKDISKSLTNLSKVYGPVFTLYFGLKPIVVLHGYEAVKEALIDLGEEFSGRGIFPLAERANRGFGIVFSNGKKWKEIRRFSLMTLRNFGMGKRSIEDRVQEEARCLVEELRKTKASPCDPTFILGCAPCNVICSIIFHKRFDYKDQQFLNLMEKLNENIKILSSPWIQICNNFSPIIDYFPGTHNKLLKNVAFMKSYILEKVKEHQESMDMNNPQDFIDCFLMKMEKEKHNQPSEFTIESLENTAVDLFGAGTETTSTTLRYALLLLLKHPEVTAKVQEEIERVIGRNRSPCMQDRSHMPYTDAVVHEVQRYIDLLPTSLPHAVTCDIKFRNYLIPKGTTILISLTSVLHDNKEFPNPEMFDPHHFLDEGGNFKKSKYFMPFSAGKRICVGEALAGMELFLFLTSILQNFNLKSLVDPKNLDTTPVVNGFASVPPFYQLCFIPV

In the case of `C[C@]12CC[C@H]3[C@@H](CCC4=CC(=O)CC[C@@H]43)[C@@H]1CC[C@@H]2OC(=O)CCc1ccco1`, the Potency result in experiment [1], in experiment [2], in experiment [3], in experiment [4], in experiment [5] and in [6] was “inactive” each time. Also, the Potency result in experiment [7], in experiment [8] and in [10] was “inactive” each time. The Potency was 17.4 µM (active) in experiment [9] and 10.7 µM (active) in [11].
As to `CCOP(=S)(OCC)SC(CCl)N1C(=O)c2ccccc2C1=O` (stereo not given), the Potency entry in experiment [1], in experiment [2], in experiment [12], in experiment [3] and in experiment [11] was “inactive” each time. Further, the Potency in experiment [13] was 4.33 µM (active); in [14], 31.7 µM (active); in experiment [4] it was 63.3 µM (active); in experiment [5] it was 10 µM (active); in experiment [6], 1.42 µM (active); in [7], 39.9 µM (active). In addition, the Potency in [8] is 0.399 µM (active); in experiment [9] it was 1.12 µM (active); in experiment [10], 63.3 µM (active).
In the case of `Cc1c([N+](=O)[O-])c(C)c([N+](=O)[O-])c(C(C)(C)C)c1[N+](=O)[O-]`, the Potency result in experiment [1], in experiment [2], in experiment [12], in experiment [3], in experiment [4] and in experiment [5] was “inactive” throughout. The Potency result in [6], in experiment [7], in experiment [8], in experiment [9] and in [15] was “inactive” each time. Further, the Potency in experiment [13] is 48.6 µM (active); in experiment [10], 5.03 µM (active).
On to `CCCCN(CCCC)C(=S)S`, for which the Potency entry in experiment [2], in experiment [16], in [12], in experiment [3], in [14] and in experiment [4] was “inactive” in each case. The Potency entry in [5], in [6] and in experiment [8] was “inactive” throughout. Also, the results for the Potency in [13] and in [7] were 24.3 µM (active) and 1.59 µM (active), respectively.
On to `CC#C[C@]1(O)CC[C@H]2[C@@H]3C[C@H](C)C4=CC(=O)CC[C@]4(C)[C@H]3CC[C@@]21C`, for which the Potency entry in experiment [1], in experiment [2], in [12], in experiment [3], in experiment [4] and in experiment [5] was “inactive” each time. The Potency entry in experiment [6], in [7], in experiment [10] and in [11] was “inactive” throughout. Further, the Potency in experiment [13] was 23.7 µM (active); in experiment [8] it was 9.77 µM (active); in [9] it was 17.4 µM (active).
On to `CNC(=O)CSP(=O)(OC)OC`, for which the Potency result in [1], in [2], in [3], in experiment [13], in [4] and in [5] was “inactive” in each case. Moreover, the Potency entry in experiment [6], in experiment [8], in experiment [9], in [11] and in experiment [15] was “inactive” each time.
As for `Oc1cc(Cl)c(Cl)c(Cl)c1Cl`, the values for the Potency in [1], in experiment [13] and in [10] were 29.9 µM (active), 33.6 µM (active) and 27.6 µM (active), respectively. The Potency entry in [2], in experiment [12], in experiment [14], in experiment [4], in experiment [5] and in [6] was “inactive” throughout. For the same compound, the Potency entry in experiment [8], in experiment [11] and in experiment [15] was “inactive” throughout.
With `CC(=O)[O-].CC(=O)[O-].CC(=O)[O-].[Cr+3]`, the Potency entry in experiment [1], in experiment [2], in experiment [12], in experiment [3] and in experiment [11] was “inactive” each time.
